Source: article PMC7862700, “An all-to-all approach to the identification of sequence-specific readers for epigenetic DNA modifications on cytosine”

Tests used:
Experiment in all cases: DAPPL (digital affinity profiling via proximity ligation, sequencing); 10 mM Tris-HCl pH 7.5, 50 mM NaCl, 1 mM DTT, 4% glycerol, room temperature, 30 min; GST-TFs on glutathione beads, 16-mer random dsDNA library, 0.1% formaldehyde crosslink after washing; high values mean tight binding
Settings in all cases: protein: recombinant; tags: N-terminal GST; dsDNA, one strand shown
[1] = target: T1, ERF (Homo sapiens, UniProt P50548 1-548)
T1 sequence: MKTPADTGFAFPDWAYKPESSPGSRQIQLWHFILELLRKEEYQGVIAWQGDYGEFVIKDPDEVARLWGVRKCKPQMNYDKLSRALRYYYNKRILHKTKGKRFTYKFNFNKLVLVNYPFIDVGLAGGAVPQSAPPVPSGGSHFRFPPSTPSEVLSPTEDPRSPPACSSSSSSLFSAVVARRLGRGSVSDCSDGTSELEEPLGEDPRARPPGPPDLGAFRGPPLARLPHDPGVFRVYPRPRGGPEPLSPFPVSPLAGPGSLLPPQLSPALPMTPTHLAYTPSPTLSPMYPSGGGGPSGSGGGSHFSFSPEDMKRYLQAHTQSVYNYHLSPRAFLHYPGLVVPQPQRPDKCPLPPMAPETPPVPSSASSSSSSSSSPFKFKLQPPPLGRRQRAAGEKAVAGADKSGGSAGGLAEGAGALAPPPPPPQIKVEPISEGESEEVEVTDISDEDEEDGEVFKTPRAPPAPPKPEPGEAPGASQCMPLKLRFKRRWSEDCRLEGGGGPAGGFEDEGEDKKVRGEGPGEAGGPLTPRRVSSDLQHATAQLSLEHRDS
How it was run: (§1)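 Binding signal is given per hexamer as its read frequency for a factor divided by its frequency in the tag-only sample. GST-fused human transcription factors were expressed in yeast, captured on glutathione beads, barcoded with DNA and pooled with that sample, then incubated with 200 nmole of a 16-mer random double-stranded DNA library in Tris/NaCl/DTT/glycerol buffer for 30 min at room temperature. The pools were then washed, crosslinked, proximity-ligated, amplified by PCR and sequenced on an Illumina NextSeq500.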

[2] = target: T2, ETV3L (Homo sapiens, UniProt Q6ZN32 1-361)
T2 sequence: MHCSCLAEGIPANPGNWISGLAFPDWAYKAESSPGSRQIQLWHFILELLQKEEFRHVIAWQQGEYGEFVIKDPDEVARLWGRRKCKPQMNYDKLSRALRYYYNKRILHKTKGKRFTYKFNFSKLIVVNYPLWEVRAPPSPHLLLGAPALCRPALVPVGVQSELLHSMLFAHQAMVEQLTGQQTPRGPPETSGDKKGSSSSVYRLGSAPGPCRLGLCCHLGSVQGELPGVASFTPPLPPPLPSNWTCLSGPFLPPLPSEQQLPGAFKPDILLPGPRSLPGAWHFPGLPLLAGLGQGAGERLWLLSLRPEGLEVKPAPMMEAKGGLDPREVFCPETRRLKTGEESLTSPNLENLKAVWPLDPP
How it was run: as §1

[3] = target: T3, ETS2 (Homo sapiens, UniProt P15036 1-469)
T3 sequence: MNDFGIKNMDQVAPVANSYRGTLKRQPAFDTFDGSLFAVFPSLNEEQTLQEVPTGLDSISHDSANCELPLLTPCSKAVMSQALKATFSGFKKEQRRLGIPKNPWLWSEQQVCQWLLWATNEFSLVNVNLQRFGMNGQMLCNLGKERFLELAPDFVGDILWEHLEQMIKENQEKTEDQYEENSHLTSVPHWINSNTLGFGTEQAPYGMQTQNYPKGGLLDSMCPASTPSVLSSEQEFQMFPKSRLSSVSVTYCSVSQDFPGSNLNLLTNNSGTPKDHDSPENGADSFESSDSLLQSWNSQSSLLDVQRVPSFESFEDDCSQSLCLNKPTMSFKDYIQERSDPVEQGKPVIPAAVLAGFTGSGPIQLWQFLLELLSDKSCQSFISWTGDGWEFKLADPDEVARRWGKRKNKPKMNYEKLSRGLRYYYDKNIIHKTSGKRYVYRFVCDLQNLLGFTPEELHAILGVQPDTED
How it was run: as §1

[4] = target: T4, SPDEF (Homo sapiens, UniProt O95238 1-335)
T4 sequence: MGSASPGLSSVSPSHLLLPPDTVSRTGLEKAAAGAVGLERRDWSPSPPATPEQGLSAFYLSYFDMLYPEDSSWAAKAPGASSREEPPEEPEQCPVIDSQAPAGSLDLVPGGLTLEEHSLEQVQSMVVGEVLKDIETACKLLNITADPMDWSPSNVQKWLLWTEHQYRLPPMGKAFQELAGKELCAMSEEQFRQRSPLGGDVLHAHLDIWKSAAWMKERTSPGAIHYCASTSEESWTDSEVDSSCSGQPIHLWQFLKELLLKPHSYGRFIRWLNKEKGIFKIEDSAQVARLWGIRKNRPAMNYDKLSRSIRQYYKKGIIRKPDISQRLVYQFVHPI
How it was run: as §1

[5] = target: T5, ETV7 (Homo sapiens, UniProt Q9Y603 1-341)
T5 sequence: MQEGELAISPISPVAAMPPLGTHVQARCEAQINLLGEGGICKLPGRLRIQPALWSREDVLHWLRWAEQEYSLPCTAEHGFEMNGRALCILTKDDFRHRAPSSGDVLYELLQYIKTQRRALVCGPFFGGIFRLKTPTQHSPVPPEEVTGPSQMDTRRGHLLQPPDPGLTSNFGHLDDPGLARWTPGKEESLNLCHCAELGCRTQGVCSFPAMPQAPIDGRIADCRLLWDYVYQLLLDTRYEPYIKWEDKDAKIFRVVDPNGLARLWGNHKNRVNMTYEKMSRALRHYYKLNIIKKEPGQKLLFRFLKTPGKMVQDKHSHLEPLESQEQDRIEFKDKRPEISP
How it was run: as §1

[6] = target: T6, ELF5 (Homo sapiens, UniProt Q9UKW6-2 1-255)
T6 sequence: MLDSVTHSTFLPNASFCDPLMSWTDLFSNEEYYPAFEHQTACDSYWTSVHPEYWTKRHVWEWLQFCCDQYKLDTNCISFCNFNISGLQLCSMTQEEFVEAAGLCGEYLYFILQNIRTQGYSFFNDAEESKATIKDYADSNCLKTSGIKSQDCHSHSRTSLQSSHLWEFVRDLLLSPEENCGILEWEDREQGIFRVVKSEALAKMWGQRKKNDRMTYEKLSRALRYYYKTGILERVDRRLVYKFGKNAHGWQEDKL
How it was run: as §1

[7] = target: T7, ETV3 (Homo sapiens, UniProt P41162-2 1-143)
T7 sequence: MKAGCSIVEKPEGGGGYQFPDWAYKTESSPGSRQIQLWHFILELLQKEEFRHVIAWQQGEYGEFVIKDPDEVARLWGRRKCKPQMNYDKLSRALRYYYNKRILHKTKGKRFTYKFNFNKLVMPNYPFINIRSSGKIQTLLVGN
How it was run: as §1

[8] = target: ETV6 (Homo sapiens, UniProt P41212 1-452)
Chain of ETV6 (P41212 whole entry): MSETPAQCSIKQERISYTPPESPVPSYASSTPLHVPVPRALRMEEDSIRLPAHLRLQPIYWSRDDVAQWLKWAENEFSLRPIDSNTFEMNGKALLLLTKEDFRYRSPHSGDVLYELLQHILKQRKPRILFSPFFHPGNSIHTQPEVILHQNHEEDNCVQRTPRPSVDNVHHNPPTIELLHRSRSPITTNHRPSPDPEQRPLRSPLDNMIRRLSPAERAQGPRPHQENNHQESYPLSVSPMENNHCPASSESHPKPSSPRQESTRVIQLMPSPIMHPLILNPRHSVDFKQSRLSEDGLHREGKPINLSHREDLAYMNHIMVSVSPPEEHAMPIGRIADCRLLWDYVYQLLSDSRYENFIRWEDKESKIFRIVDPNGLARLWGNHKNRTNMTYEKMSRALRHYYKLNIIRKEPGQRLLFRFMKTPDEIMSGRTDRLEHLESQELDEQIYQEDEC
How it was run: as §1

Row | Sequence | binding signal [1] | binding signal [2] | binding signal [3] | binding signal [4] | binding signal [5] | binding signal [6] | binding signal [7] | binding signal [8]
1 | ATAACA | 1.31 fold enrichment (6-mer frequency, TF over GST control) | 1.28 fold enrichment (6-mer frequency, TF over GST control) | 1.27 fold enrichment (6-mer frequency, TF over GST control) | 1.21 fold enrichment (6-mer frequency, TF over GST control) | 1.32 fold enrichment (6-mer frequency, TF over GST control) | 1.28 fold enrichment (6-mer frequency, TF over GST control) | 1.2 fold enrichment (6-mer frequency, TF over GST control) | 1.26 fold enrichment (6-mer frequency, TF over GST control)
2 | CTTGGG | 1.47 fold enrichment (6-mer frequency, TF over GST control) | 1.26 fold enrichment (6-mer frequency, TF over GST control) | 1.28 fold enrichment (6-mer frequency, TF over GST control) | 1.21 fold enrichment (6-mer frequency, TF over GST control) | 1.3 fold enrichment (6-mer frequency, TF over GST control) | 1.19 fold enrichment (6-mer frequency, TF over GST control) | 1.26 fold enrichment (6-mer frequency, TF over GST control) | 1.23 fold enrichment (6-mer frequency, TF over GST control)
3 | TCTTTC | 1.33 fold enrichment (6-mer frequency, TF over GST control) | 1.39 fold enrichment (6-mer frequency, TF over GST control) | 1.43 fold enrichment (6-mer frequency, TF over GST control) | 1.44 fold enrichment (6-mer frequency, TF over GST control) | 1.27 fold enrichment (6-mer frequency, TF over GST control) | 1.48 fold enrichment (6-mer frequency, TF over GST control) | 1.44 fold enrichment (6-mer frequency, TF over GST control) | 1.38 fold enrichment (6-mer frequency, TF over GST control)
4 | TTCGAC | 1.43 fold enrichment (6-mer frequency, TF over GST control) | 1.39 fold enrichment (6-mer frequency, TF over GST control) | 1.42 fold enrichment (6-mer frequency, TF over GST control) | 1.36 fold enrichment (6-mer frequency, TF over GST control) | 1.37 fold enrichment (6-mer frequency, TF over GST control) | 1.36 fold enrichment (6-mer frequency, TF over GST control) | 1.45 fold enrichment (6-mer frequency, TF over GST control) | 1.3 fold enrichment (6-mer frequency, TF over GST control)
5 | CTCGCA | 1.26 fold enrichment (6-mer frequency, TF over GST control) | 1.3 fold enrichment (6-mer frequency, TF over GST control) | 1.35 fold enrichment (6-mer frequency, TF over GST control) | 1.2 fold enrichment (6-mer frequency, TF over GST control) | 1.23 fold enrichment (6-mer frequency, TF over GST control) | 1.15 fold enrichment (6-mer frequency, TF over GST control) | 1.34 fold enrichment (6-mer frequency, TF over GST control) | 1.19 fold enrichment (6-mer frequency, TF over GST control)
6 | TTTTAC | 1.3 fold enrichment (6-mer frequency, TF over GST control) | 1.32 fold enrichment (6-mer frequency, TF over GST control) | 1.44 fold enrichment (6-mer frequency, TF over GST control) | 1.32 fold enrichment (6-mer frequency, TF over GST control) | 1.52 fold enrichment (6-mer frequency, TF over GST control) | 1.27 fold enrichment (6-mer frequency, TF over GST control) | 1.45 fold enrichment (6-mer frequency, TF over GST control) | 1.33 fold enrichment (6-mer frequency, TF over GST control)
7 | TATATC | 1.61 fold enrichment (6-mer frequency, TF over GST control) | 1.56 fold enrichment (6-mer frequency, TF over GST control) | 1.64 fold enrichment (6-mer frequency, TF over GST control) | 2.19 fold enrichment (6-mer frequency, TF over GST control) | 1.48 fold enrichment (6-mer frequency, TF over GST control) | 1.66 fold enrichment (6-mer frequency, TF over GST control) | 1.68 fold enrichment (6-mer frequency, TF over GST control) | 1.5 fold enrichment (6-mer frequency, TF over GST control)
